# Laboratory results: the supplement of paper PMC8728848
# Many of the other results were omitted from the sample, so the strongest signals are more common in it than they were.
# B1: B725 (Bifidobacterium sp) (protein)
# chain: MNNTTRAVIATAAIGALLIPLAGCGNTTTSSGKTELTVWSWDASIDRAAKSFMKANPDITVKVSNVGSTEETYTALNNAAQAGSGLPDVTLIEYLAIPQFVHSDTLMDLSKVYNTAKLKDTFTPGTWNSVNINGGLYAMPADSGPMAYFYDKDVFDKAGISEPPTTWDEFYEDAKKIRATGSYITSDSGDAGLFNAMMWAMGGHAYKLNDDKLTINIAKDKGAQRFMDLWQKMRDEDLIDVHTKTWTDDWMKSLGDGSIASLISGAWMANNLLQGVPQATGKFRVALLPTIDGTPINGEYGGSGLAITKKIPDGKLDAAKKFVEYVTTNDEGIDARVSNGSFPATTKTLNQKDFLAKTTLRNTDGSDNEFFGGQKYNEIFSQAAKDVTGKWEFLPFEPYARSVYNDNMGSFFAGKTSFRTAADNWQKALKDYAKDQGFTVQ
# Key:
# Assay in all cases: glycan array binding signal (z-score within array); higher = stronger binding
# Details in all cases: glycan notation: IUPAC condensed, linker removed
# [1] = target: Gal(b1-4)GlcNAc(b1-3)GalNAc
# Method in brief: (§1)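 Glycan array data were curated from 3228 arrays in the Consortium for Functional Glycomics database and kept only where the protein sequence was available. Glycan names were converted to IUPAC-condensed notation, and columns mapping to the same glycan were averaged. The binding signal is a within-array Z-score, averaged across arrays of the same protein sequence at different concentrations or buffers and across linkers. Negative Z-scores can be read as non-binding.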
# Gal6S(b1-3)GlcNAc = target: Gal6S(b1-3)GlcNAc
# Method in brief: as §1
# [2] = target: GalNAc(a1-3)GalNAc(b1-3)Gal(a1-4)Gal(b1-4)Glc
# Method in brief: as §1
# Glc(b1-6)Glc = target: Glc(b1-6)Glc
# Method in brief: as §1
# GlcNAc(b1-3)Fuc = target: GlcNAc(b1-3)Fuc
# Method in brief: as §1
# [3] = target: GlcNAc(b1-3)Gal(b1-4)GlcNAc(b1-2)Man(a1-3)[GlcNAc(b1-3)Gal(b1-4)GlcNAc(b1-2)Man(a1-6)]Man(b1-4)GlcNAc(b1-4)[Fuc(a1-6)]GlcNAc
# Method in brief: as §1
# [4] = target: GlcNAc(b1-3)Gal(b1-4)GlcNAc(b1-3)Gal(b1-4)GlcNAc(b1-2)Man(a1-3)[GlcNAc(b1-3)Gal(b1-4)GlcNAc(b1-3)Gal(b1-4)GlcNAc(b1-2)Man(a1-6)]Man(b1-4)GlcNAc(b1-4)[Fuc(a1-6)]GlcNAc
# Method in brief: as §1
# [5] = target: GlcNAc(b1-3)Gal(b1-4)GlcNAc(b1-3)Gal(b1-4)GlcNAc(b1-2)[GlcNAc(b1-3)Gal(b1-4)GlcNAc(b1-3)Gal(b1-4)GlcNAc(b1-6)]Man(a1-6)[GlcNAc(b1-3)Gal(b1-4)GlcNAc(b1-3)Gal(b1-4)GlcNAc(b1-2)Man(a1-3)]Man(b1-4)GlcNAc(b1-4)[Fuc(a1-6)]GlcNAc
# Method in brief: as §1
# [6] = target: GlcNAc(b1-3)Gal(b1-4)GlcNAc(b1-3)Gal(b1-4)GlcNAc(b1-3)Gal(b1-4)GlcNAc(b1-3)Gal(b1-4)GlcNAc(b1-2)Man(a1-3)[GlcNAc(b1-3)Gal(b1-4)GlcNAc(b1-3)Gal(b1-4)GlcNAc(b1-3)Gal(b1-4)GlcNAc(b1-3)Gal(b1-4)GlcNAc(b1-2)Man(a1-6)]Man(b1-4)GlcNAc(b1-4)[Fuc(a1-6)]GlcNAc
# Method in brief: as §1
# GlcNAc(b1-3)Man = target: GlcNAc(b1-3)Man
# Method in brief: as §1
# [7] = target: Neu5Ac(a2-3)Gal(b1-3)GalNAc(b1-3)Gal(a1-4)Gal(b1-4)Glc
# Method in brief: as §1
# Neu5Ac(a2-3)Gal(b1-4)Glc = target: Neu5Ac(a2-3)Gal(b1-4)Glc
# Method in brief: as §1
# [8] = target: Neu5Ac(a2-3)Gal(b1-4)GlcNAc(b1-2)Man
# Method in brief: as §1
# [9] = target: Neu5Ac(a2-3)Gal(b1-4)GlcNAc(b1-3)Gal(b1-4)GlcNAc(b1-3)Gal(b1-4)GlcNAc(b1-2)Man(a1-3)[Neu5Ac(a2-3)Gal(b1-4)GlcNAc(b1-3)Gal(b1-4)GlcNAc(b1-3)Gal(b1-4)GlcNAc(b1-2)Man(a1-6)]GalNAc
# Method in brief: as §1
# Neu5Ac(a2-6)Gal = target: Neu5Ac(a2-6)Gal
# Method in brief: as §1
# [10] = target: Neu5Ac(a2-6)Gal(b1-3)GlcNAc(b1-3)[Gal(b1-4)GlcNAc(b1-6)]Gal(b1-4)Glc
# Method in brief: as §1
# [11] = target: Neu5Ac(a2-6)Gal(b1-4)GlcNAc(b1-2)Man(a1-3)[GlcNAc(b1-4)][Neu5Ac(a2-6)Gal(b1-4)GlcNAc(b1-2)Man(a1-6)]Man(b1-4)GlcNAc(b1-4)GlcNAc
# Method in brief: as §1
# [12] = target: Neu5Ac(a2-6)Gal(b1-4)GlcNAc(b1-2)Man(a1-3)[Neu5Ac(a2-6)Gal(b1-4)GlcNAc(b1-2)Man(a1-6)]Man(b1-4)GlcNAc(b1-4)[Fuc(a1-6)]GlcNAc
# Method in brief: as §1
# [13] = target: Neu5Ac(a2-6)Gal(b1-4)GlcNAc(b1-2)[Neu5Ac(a2-6)Gal(b1-4)GlcNAc(b1-4)]Man(a1-3)[GlcNAc(b1-4)][Neu5Ac(a2-6)Gal(b1-4)GlcNAc(b1-4)Man(a1-6)]Man(b1-4)GlcNAc(b1-4)GlcNAc
# Method in brief: as §1
# [14] = target: Neu5Ac(a2-6)Gal(b1-4)GlcNAc(b1-3)Gal(b1-4)GlcNAc(b1-3)GalNAc
# Method in brief: as §1
# Neu5Ac(a2-8)Neu5Ac = target: Neu5Ac(a2-8)Neu5Ac
# Method in brief: as §1
# [15] = target: Neu5Ac(a2-8)Neu5Ac(a2-3)Gal(b1-3)GalNAc(b1-4)[Neu5Ac(a2-8)Neu5Ac(a2-3)]Gal(b1-4)Glc
# Method in brief: as §1
# [16] = target: Neu5Gc(a2-8)Neu5Gc(a2-3)Gal(b1-4)GlcNAc(b1-3)Gal(b1-4)GlcNAc
# Method in brief: as §1
binder,measurement,setting,value
B1,glycan array binding signal (z-score),[1],0.358
same,glycan array binding signal (z-score),Gal6S(b1-3)GlcNAc,-0.217
same,glycan array binding signal (z-score),[2],-0.209
same,glycan array binding signal (z-score),Glc(b1-6)Glc,-0.219
same,glycan array binding signal (z-score),GlcNAc(b1-3)Fuc,-0.207
same,glycan array binding signal (z-score),[3],-0.131
same,glycan array binding signal (z-score),[4],-0.216
same,glycan array binding signal (z-score),[5],-0.203
same,glycan array binding signal (z-score),[6],0.138
same,glycan array binding signal (z-score),GlcNAc(b1-3)Man,-0.204
same,glycan array binding signal (z-score),[7],-0.221
same,glycan array binding signal (z-score),Neu5Ac(a2-3)Gal(b1-4)Glc,-0.228
same,glycan array binding signal (z-score),[8],-0.207
same,glycan array binding signal (z-score),[9],-0.042
same,glycan array binding signal (z-score),Neu5Ac(a2-6)Gal,-0.222
same,glycan array binding signal (z-score),[10],-0.205
same,glycan array binding signal (z-score),[11],-0.227
same,glycan array binding signal (z-score),[12],-0.217
same,glycan array binding signal (z-score),[13],-0.212
same,glycan array binding signal (z-score),[14],-0.214
same,glycan array binding signal (z-score),Neu5Ac(a2-8)Neu5Ac,-0.215
same,glycan array binding signal (z-score),[15],-0.2
same,glycan array binding signal (z-score),[16],-0.198
